Measured values: PubChem BioAssay (NCATS)
Inconclusive results are not listed. A number with no mark means an inactive call. The source made the active and inactive calls. Calls come from the whole dose curve; as a rule, active = well fitted cell-killing curve with a large enough effect; inconclusive = small, poorly fitted or top-dose-only effect, or effect the other way; inactive = no such curve, though single readings can be large or run the other way.

Test: Quantitative High-Throughput drug screen in 47 multiple myeloma cell lines against the NCATS MIPE library collection: KMS12BM_JCRB cell viability assay (AID 1918971); note: nearly all actives have a fitted effect of over 35% in size
Conditions: KMS12BM myeloma viability, CellTiter-Glo ATP, 48 h; series mostly up to 45.8 µM; viability, % of DMSO: at the top concentration
Description: PI: Beverly A. Mock Ph.D.
Laboratory of Cancer Biology and Genetics,
Center for Cancer Research, National Cancer Institute,
National Institute of Health, Bethesda, Maryland
Drug resistance and disease progression are common in multiple myeloma (MM) patients, underscoring the need for new therapeutic combinations. […] We hypothesized that effective combinations would reduce MYC expression and enhance p16 activity. […] These preclinical data identify potentially useful drug combinations for evaluation in drug-resistant MM and reveal potential mechanisms of combined drug sensitivity.
Described herein is the primary MIPE qHTS used to cherrypick compounds. Validated compounds were then further tested for potential synergistic activiy.
[1] Peat TJ, Gaikwad SM, Dubois W, Gyabaah-Kessie N, Zhang S, Gorjifard S, Phyo Z, Andres M, Hughitt VK, Simpson RM, Miller MA, Girvin AT, Taylor A, Williams D, D'Antonio N, Zhang Y, Rajagopalan A, Flietner E, Wilson K, Zhang X, Shinn P, Klumpp-Thomas C, McKnight C, Itkin Z, Chen L, Kazandijian D, Zhang J, Michalowski AM, Simmons JK, Keats J, Thomas CJ, Mock BA. Drug combinations identified by high-throughput screening promote cell cycle transition and upregulate Smad pathways in myeloma. Cancer Lett. 2023 Aug 1;568:216284. doi: 10.1016/j.canlet.2023.216284. Epub 2023 Jun 24. PMID: 37356470; PMCID: PMC10408729.
SEQUENCE No. (e.g., 1, 2, 3, etc.); […] (e.g., Cells, Incubation, Reagent, etc.); VALUE and DESCRIPTION.
1; Cells; 5 uL; white, solid bottom 1536-well Greiner assay plate.
2; Compounds; 23 nL; Kalypsis pin tool (Wako USA) equipped with a 1536-well pin head to transfer to the assay plates.
3; Incubation; 48 hours; 37C incubation.
4; Reagent;5uL; CellTiter Glo (Promega).
5; Detector; 425V; Luminescence; Viewlux PerkinElmer.
NOTES (numbers refer to Sequence numbers above)
1. The cell-based screening methods employed in this study were like those previously published. Briefly, the corresponding myeloma cell lines were screened in 1,536-well plates with 500 cells, 5-uL per well for inhibition of cell viability (assessed by measuring ATP levels with CellTiterGlo).
2. NCATS MIPE 4.0 library of approved and investigational drugs were added using the Kalypsis pin tool. Wells treated with DMSO only for 100% viability and media only wells for 0% viability were used as controls.
3. The assay plates were covered and incubated for 48 hours in a 37C, 5% CO2 incubator with controlled humidity.
4. After 48 hours, CellTilter-GloTM luminescent substrate mix (Promega) reagent was added to the assay plate and plates we incubated for 5 min at room temperature.
5. Signal was measured as median relative luminescence units on a ViewLux (PerkinElmer) multiplate reader.
[1] Heske CM, Davis MI, Baumgart JT, Wilson K, Gormally MV, Chen L, Zhang X, Ceribelli M, Duveau DY, Guha R, Ferrer M, Arnaldez FI, Ji J, Tran HL, Zhang Y, Mendoza A, Helman LJ, Thomas CJ. Matrix Screen Identifies Synergistic Combination of PARP Inhibitors and Nicotinamide Phosphoribosyltransferase (NAMPT) Inhibitors in Ewing Sarcoma. Clin Cancer Res. 2017 Dec 1;23(23):7301-7311. doi: 10.1158/1078-0432.CCR-17-1121. Epub 2017 Sep 12. PMID: 28899971; PMCID: PMC6636827.
Potency is the fitted concentration of half-maximal effect.

Which Potency does the source give for COc1cc([C@@H]2c3cc4c(cc3[C@@H](O[C@@H]3O[C@@H]5CO[C@@H](C)O[C@@H]5[C@H](O)[C@@H]3O)[C@H]3COC(=O)[C@H]23)OCO4)cc(OC)c1O here?
Its Potency is 1.48 µM (active).

For CC1=C[C@@H]2[C@@H]([C@@H](O)C[C@@]3(C)[C@H]2C[C@@H](C)[C@]3(O)C(=O)CO)[C@@]2(C)Cc3cnn(-c4ccccc4)c3C=C12, which Potency is on record?
The Potency was 18.7 µM (active).

For NC1(C(=O)N[C@@H](CCO)c2ccc(Cl)cc2)CCN(c2ncnc3[nH]ccc23)CC1, which “viability, % of DMSO” value is on record?
The value was 171%.

For CN(C)CCOc1ccc(-c2nc(-c3ccc4c(c3)CCC4=NO)c(-c3ccncc3)[nH]2)cc1, which Potency is on record?
The Potency was 20.9 µM (active).

Which Potency does the source give for Cc1ccc(NC(=O)Nc2cc(C(F)(F)F)ccc2F)cc1Nc1ccc2c(c1)NC(=O)C2=Cc1ccc[nH]1 here?
Its Potency is 26.4 µM (active).

With CCN1CCC(n2cc(CNc3cc(Cl)c4ncc(C#N)c(Nc5ccc(F)c(Cl)c5)c4c3)nn2)CC1 as the compound, how does the Potency read?
Its Potency is 9.35 µM (active).

Which “viability, % of DMSO” value does the source give for CC1C(=O)OC2C(O)C34C5CC(C(C)(C)C)C36C(OC(=O)C6O)OC4(C(=O)O5)C12O (stereo not given) here?
The value was 129%.

Which Potency does the source give for C#CCN(C)CC1=Cc2ccccc2Oc2ccccc21 here?
The Potency was 16.6 µM (active).

With CCCCCCOC(=O)N=C(N)c1ccc(NCc2nc3cc(C(=O)N(CCC(=O)OCC)c4ccccn4)ccc3n2C)cc1 as the compound, how does the Potency read?
Its Potency is 16.6 µM (active).

For CN(C)c1nc(Cc2ccc(NC(=O)c3ccc(C(F)(F)F)cc3)cc2)nc(N(C)C)c1CC(=O)O, which “viability, % of DMSO” value is on record?
Its value is 113%.

For CN1CC(=O)N2C(Cc3c([nH]c4ccccc34)[C@H]2c2ccc3c(c2)OCO3)C1=O (stereo not given in full), which Potency is on record?
The Potency was 1.32 µM (active).

Which “viability, % of DMSO” value does the source give for OC[C@H]1O[C@@H](OCCc2ccc(O)cc2)[C@H](O)[C@@H](O)[C@H]1O here?
Its value is 178%.

Which “viability, % of DMSO” value does the source give for C[C@@]1(c2cc(-c3cncnc3)c(F)cc2F)CCSC(N)=N1 here?
The value was 162%.

For CO[C@H]1O[C@@H]2O[C@@]3(C)CC[C@@H]4[C@@H](C)CC[C@@H]([C@H]1C)[C@@]24OO3, which Potency is on record?
The Potency was 3.32 µM (active).

With N#CC(=C1Nc2ccccc2S1)c1ccnc(OCc2ccc(CN3CCOCC3)cc2)n1 as the compound, how does the Potency read?
The Potency was 26.4 µM (active).

For Cc1c(C(=O)Nc2ccc(N3C[C@@H](C)O[C@@H](C)C3)nc2)cccc1-c1ccc(OC(F)(F)F)cc1, which Potency is on record?
The Potency was 18.7 µM (active).

For CCOC(=O)N1c2ccc(C(F)(F)F)cc2[C@@H](N(Cc2cc(C(F)(F)F)cc(C(F)(F)F)c2)C(=O)OC)C[C@H]1CC, which Potency is on record?
Its Potency is 13.2 µM (active).

For Clc1ccc(C2(c3ccc(-c4cn[nH]c4)cc3)CCNCC2)cc1, which Potency is on record?
The Potency was 23.5 µM (active).

With CCC(=O)N1CCN(c2ccc(-n3c(=O)ccc4cnc5ccc(-c6cnc7ccccc7c6)cc5c43)cc2C(F)(F)F)CC1 as the compound, how does the Potency read?
The Potency was 0.0047 µM (active).

Which “viability, % of DMSO” value does the source give for NCC1CCC(C(=O)O)CC1 (stereo not given) here?
Its value is 117%.

For O[C@@H](COc1cccc2ncccc12)CN1CCN(C2c3ccccc3[C@@H]3[C@H](c4ccccc42)C3(F)F)CC1 (stereo not given in full), which Potency is on record?
The Potency was 23.5 µM (active).

With CN(C)S(=O)(=O)c1ccc2c(c1)C(=Cc1cc3c([nH]1)CCCC3)C(=O)N2 as the compound, how does the Potency read?
The Potency was 8.33 µM (active).

With O=c1[nH]c(=O)n([C@H]2C[C@@H](O)[C@@H](CO)O2)cc1C(F)(F)F as the compound, how does the Potency read?
The Potency was 8.33 µM (active).

For Oc1ccc(C=Cc2cc(O)cc(O)c2)cc1, which Potency is on record?
The Potency was 33.2 µM (active).

With C[C@H]1COC2=C1C(=O)C(=O)c1c2ccc2c1CCCC2(C)C as the compound, how does the Potency read?
The Potency was 18.7 µM (active).

With COc1ccc2ccc(=O)oc2c1CC=C(C)C as the compound, how does the Potency read?
The Potency was 13.2 µM (active).

With Clc1ccc(COC(Cn2ccnc2)c2ccc(Cl)cc2Cl)c(Cl)c1 (stereo not given) as the compound, how does the Potency read?
The Potency was 20.9 µM (active).

With CC1(COc2ccc3c(c2)ncn3-c2ccc3cccc(N4CCC(N)CC4)c3n2)COC1 as the compound, how does the Potency read?
Its Potency is 11.8 µM (active).

For CN1CCC(COc2cnc(-c3cccc(Cn4nc(-c5cccc(C#N)c5)ccc4=O)c3)nc2)CC1, which Potency is on record?
The Potency was 13.2 µM (active).

With COC(=O)[C@H](c1ccccc1Cl)N1CCc2sccc2C1 as the compound, how does the “viability, % of DMSO” value read?
The value was 101%.

For CCC(=O)NCC[C@@H]1CCc2ccc3c(c21)CCO3, which “viability, % of DMSO” value is on record?
Its value is 117%.

With CN(C)CC[C@H](CSc1ccccc1)Nc1ccc(S(=O)(=O)NC(=O)c2ccc(N3CCN(Cc4ccccc4-c4ccc(Cl)cc4)CC3)cc2)cc1[N+](=O)[O-] as the compound, how does the Potency read?
The Potency was 0.187 µM (active).

Which Potency does the source give for CCCCOCCOc1nc(-c2ccc(C(=O)O)c(F)c2)sc1C here?
Its Potency is 0.418 µM (active).

With O=S(=O)(O)c1ccc2cc(N=Nc3cc(S(=O)(=O)O)c4cccnc4c3O)ccc2c1 as the compound, how does the Potency read?
Its Potency is 16.6 µM (active).

Which Potency does the source give for CCCCCCCCCCCCCC(=O)N[C@H](CO)[C@H](O)c1ccc([N+](=O)[O-])cc1 here?
Its Potency is 23.5 µM (active).

With COc1cc(Cl)cn2c(-c3cccc(NC4CNC4)n3)cnc12 as the compound, how does the Potency read?
Its Potency is 20.9 µM (active).

Which Potency does the source give for COc1c(C)cnc(Cn2cnc3c(Cl)nc(N)nc32)c1C here?
The Potency was 0.187 µM (active).

Which Potency does the source give for NC(=O)c1noc([C@H](CCCC2CCCCC2)CC(=O)NO)n1 here?
The Potency was 7.43 µM (active).

For O=S(=O)(NCCNCC=Cc1ccc(Br)cc1)c1cccc2cnccc12, which Potency is on record?
Its Potency is 16.6 µM (active).

Which Potency does the source give for Cc1[nH]c(C=C2C(=O)Nc3ccc(S(=O)(=O)N(C)c4cccc(Cl)c4)cc32)c(C)c1C(=O)N1CCN(C)CC1 here?
Its Potency is 26.4 µM (active).
